TR SRC2 fluor cs – alters Texas Red total fluorescence, flagging assay interference. TRb/SRC2 Texas Red total fluorescence interference. Potency, µM (titrated, usually from 106 µM), for inactives: top-dose fluorescence change, negative = quenching. 280,000 tested, 0.29% active; active = well fitted curve in either direction with a large enough effect; inconclusive = small, poorly fitted or top-dose-only effect; note: potency is the fitted concentration of half-maximal effect; % is set by controls: 0 for no effect and ±100 for the full control effect
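Human TRβ ligand-binding domain (0.6 uM) and Texas Red SRC2 peptide (20 nM) in Tris buffer with 1 uM T3 and 5% DMSO were incubated with pinned compound for 5 hr at ambient temperature. Total fluorescence was computed as S + 2P (555/632 nm).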
RGS12 GoLoco inh – inhibitors of human Gai1-RGS12 GoLoco interaction (red fluorophore). P63096. Gai1:RGS12 GoLoco peptide FP, rhodamine, 10 min. Potency, µM (titrated, usually from 61.6 µM), without a hit: at the highest dose activity, negative = inhibition, actives largely listed as inhibitors. 230,000 tested, 0.44% active. AID 880; active = well fitted inhibition curve with a large enough effect, not every such curve was filed as active; inactive = no such curve, though single readings can be large or run the other way; note: potency is the fitted concentration of half-maximal effect; % is set by controls: 0 for no effect and ±100 for the full control effect; nearly all actives have a fitted effect of over 30% in size
CXXC DNA block – MLL CXXC-DNA interaction inhibition. Q03164. MLL-CXXC / FITC-HOXA9 DNA fluorescence polarization. Potency, µM (series often up to 115 µM), for the others: at the highest dose activity change, negative = inhibition, hits mostly inhibitors. 290,000 tested, 0.037% active. AID 2662; active = well fitted inhibition curve with a large enough effect in the polarisation, with a control signal flat, not every such curve was filed as active; inconclusive = small, poorly fitted or top-dose-only effect, or effect the other way, or a change in a side signal; inactive = no such curve, though single readings can be large or run the other way; the % refers to the polarisation; note: potency is the fitted concentration of half-maximal effect
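Purified MLL-CXXC (added from a 7 uM solution) was preincubated 5 min at ambient with pinned compounds in 50 mM Tris-HCl pH 7.5, 50 mM NaCl, 1 mM DTT, 0.05% BSA. Fluorescein-labeled HOX-A9 DNA (50 nM solution) followed, 30 min, then polarization read.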
Menin MLL FP TR – inhibitors of human menin-MLL interaction, mutant MLL peptide; Menin + Texas Red MLL mutant peptide, fluorescence polarization; Potency, µM (top dose mostly 61.6 µM), without a hit: at the top dose FP activity change, negative = inhibition, actives largely listed as inhibitors; 270,000 tested, 0.23% active; active = well fitted inhibition curve with a large enough effect in the polarisation, with a control signal flat, not every such curve was filed as active; inconclusive = small, poorly fitted or top-dose-only effect, or effect the other way, or a change in a side signal; inactive = no such curve, though single readings can be large or run the other way; the % refers to the polarisation; note: potency is the fitted concentration of half-maximal effect; % of control where 0% means no effect
TRb-SRC2 inh – TRbeta-SRC2 interaction inhibition | P10828 | TRbeta-SRC2 peptide binding, fluorescence polarization; receptor liganded with 1 µM T3 | Potency, µM (series often up to 106 µM), without a hit: top-dose activity change, negative = inhibition, actives largely listed as inhibitors | 280,000 tested, 0.065% active | AID 1469; active = well fitted inhibition curve with a large enough effect; inconclusive = small, poorly fitted or top-dose-only effect, or effect the other way;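 note: potency is the fitted concentration of half-maximal effect; plate controls were bound peptide for no effect and peptide without receptor for full effect; nearly all actives have a fitted effect of over 50% in size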
Target sequence (P10828 whole entry, looked up): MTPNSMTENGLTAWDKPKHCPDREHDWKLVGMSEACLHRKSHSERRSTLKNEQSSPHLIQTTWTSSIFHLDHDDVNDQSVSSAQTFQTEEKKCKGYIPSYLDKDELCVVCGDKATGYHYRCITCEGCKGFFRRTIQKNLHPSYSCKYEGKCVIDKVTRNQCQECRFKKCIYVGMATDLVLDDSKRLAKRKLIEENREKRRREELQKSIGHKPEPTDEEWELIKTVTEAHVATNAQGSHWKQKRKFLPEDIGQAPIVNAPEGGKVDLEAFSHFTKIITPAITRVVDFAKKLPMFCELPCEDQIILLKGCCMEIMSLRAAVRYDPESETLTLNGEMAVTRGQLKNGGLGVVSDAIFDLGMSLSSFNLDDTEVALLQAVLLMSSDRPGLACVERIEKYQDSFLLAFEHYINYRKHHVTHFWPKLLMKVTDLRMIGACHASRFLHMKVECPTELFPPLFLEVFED
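Decrease in fluorescence polarization of 20 nM Texas Red SRC2 coactivator peptide flagged inhibition of its binding to 0.6 uM TRb LBD; 1 uM T3 included, incubation 5 hr, ex 555/em 632 nm.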
Menin-MLL FL inh – inhibitors of human menin-MLL interaction, wild-type MLL peptide. Fluorescence polarization, fluorescein-MLL peptide displacement from menin. AID 1766. FP activity change, % at 61.4 µM. 290,000 tested, under 10 active; active = well fitted curve in the direction sought with a large enough effect in the polarisation, not every such curve was filed as active; inconclusive = small, poorly fitted or top-dose-only effect, or effect the other way, or a change in a side signal; inactive = no such curve, though single readings can be large or run the other way; the % refers to the polarisation; note: % of control where 0% means no effect
The depositor's hits bear a star; u = inconclusive; x = no result given; ! = repeats disagree; [ ] = remark or other dose. Compounds with a hit are over-represented: about 0.5% of the library has one in this group of screens.

SMILES	TR SRC2 fluor cs	RGS12 GoLoco inh	CXXC DNA block	Menin MLL FP TR	TRb-SRC2 inh	Menin-MLL FL inh
C1=C/CC/C=C/CC/C=C/CC/1	-4%[201 µM]	x	x	x	-12%[201 µM]	x
Nc1ccc2nc(-c3ccc(O)cc3)sc2c1	79µM*[quencher]	x	x	x	-15%[53 µM]	x
Nc1cc([N+](=O)[O-])ccc1O	0.11µM*![quencher]	-1%	0%	21%	7%[201 µM]	-7
Cc1ccc(-c2cc3ncc4c(n3n2)-c2cc(F)ccc2OC4)cc1	25µM*[quencher]	x	x	x	-6%	x
CC1(C(=O)NC2CCCCC2)Cc2ccccc2C(=O)N1Cc1ccc(F)cc1 (stereo not drawn)	32µM*[quencher]	x	x	x	-9%	x
CCc1ccccc1NC(=O)Cn1c(=O)n(Cc2ccc(OC)cc2)c(=O)c2oc3ccccc3c21	-2%	x	x	x	-3%	x
COCCCNC(=O)C1CCN(C(=O)c2cc3sccc3n2Cc2ccc(Cl)cc2)CC1	u	x	x	x	-1%	x
N#CC1=C(N)N(c2ccc(F)cc2)C2=C(C1c1ccc(O)cc1)S(=O)(=O)CC2 (stereo not drawn)	45µM*[fluorescent]	236%	5%	u	u	u
CCOc1ccc(C2=Cc3cc(OC)c(OC)cc3C(=C(Cl)Cl)O2)cc1	-19%	-10%	10%	-8%	28µM*	1
Cc1ccc(CCCOC(=O)C[N+]2(C)CCOCC2)cc1	-2%	10µM*	9%	-2%	-8%	0
COc1cc([N+](=O)[O-])c2ncsc2c1	0%	12%	2%	0%	3%	-1
CC1C2(C)OC(=N)C(C#N)(C(C)O2)C1(C#N)C#N (stereo not drawn)	21%	25µM*	u	x	u	u
CCCC1=NN2C(=N)/C(=C\c3ccc(SCc4ccco4)o3)C(=O)N=C2S1	50µM*[fluorescent]	326%	73%	u	u	u
CCOc1ccc(/C=C/C(=O)Nc2ccc(C(N)=O)cc2)cc1OC	1%	8%	3%	u	-26%	4
Cn1cc(/C=N/n2cnc3scc(-c4ccc(Cl)cc4)c3c2=O)c2ccccc21	-4%	16%	6%	11µM*	-2%	0
CCc1ccccc1NC(=O)c1cnc2sc(N3CCCC3)nn2c1=O	35µM*[quencher]	x	x	x	-16%	x
CCCCn1cc(S(=O)(=O)c2ccc(Cl)cc2)c(=O)c2cc(F)c(N3CCCC(C)C3)cc21 (stereo not drawn)	100µM*[quencher]	x	x	x	-15%	x
CN(c1ccc(OCC(=O)OCC(=O)Nc2ccccc2)cc1)S(=O)(=O)c1cccs1	5µM*[quencher]	-44%	-10%	6%	-27%[53 µM]	3
CCN(CC)CCNC(=O)C(=O)NCC(c1cccnc1)N1CCN(c2ccccc2)CC1 (stereo not drawn)	89µM*[quencher]	x	x	x	-25%	x
Cc1ccc2[nH]c(=O)c(CN(C(=O)c3cccc([N+](=O)[O-])c3)C(C)(C)C)cc2c1	2%	6%	u	x	5%	6
CCCOc1ccc(C(=O)CCN2CCCCC2)cc1	2%	-4%	27%	6%	40µM*	2
O=c1cc(-c2cccc(O)c2O)oc2ccccc12	-6%	-10%	x	25%[24.8 µM]	-4%	u
CCc1cccc(CC)c1NC(=O)CSc1nc2ccc(N3C(=O)C4C(C3=O)[C@H]3C=C[C@@H]4C3)cc2s1 (stereo partly drawn)	-2%	2µM*	u	4%	0%	3
Cc1cccn2c(=O)c(/C=C(\C#N)C(=O)NC3CCS(=O)(=O)C3)c(N3CCC(C(N)=O)CC3)nc12 (stereo not drawn)	0.0003µM*[quencher]	0%	22%	-16%	-20%[53 µM]	4
O=C1CCC(C2CCCCC2)CC1	0%[201 µM]	x	x	x	2%[201 µM]	x
SMILES	TR SRC2 fluor cs	RGS12 GoLoco inh	CXXC DNA block	Menin MLL FP TR	TRb-SRC2 inh	Menin-MLL FL inh
CN1c2ccccc2N(C)C1(C)c1ccccc1	-5%	1.3µM*	-1%	8%	-4%	-2
Cc1ccc(CN2CCCn3nc(C(=O)NCC(C)c4ccccc4)cc3C2=O)cc1 (stereo not drawn)	1%	x	x	x	-1%	x
COC(=O)C(C)Oc1ccc(Oc2ncc(C(F)(F)F)cc2Cl)cc1 (stereo not drawn)	0%[201 µM]	x	x	x	2%[201 µM]	x
CCn1c(CSc2nnc(-c3cccnc3)n2-c2ccccc2C)nc2cc(C(=O)O)ccc21	40µM*[fluorescent]	3.2µM*	-4%	u	11µM*	-5
Nc1ccc(N)c(C(=O)O)c1	u	16µM*	u	u	-18%	-6
COC(OC)(C(=O)c1ccccc1)c1ccccc1	-3%[201 µM]	x	x	x	-3%[201 µM]	x
COc1cccc(N2CCN(c3ncc4c(n3)CCN(Cc3ccc(Br)cc3)C4)CC2)c1	0%	x	x	x	-7%	x
COc1cc2c(cc1/C=C/C(=O)O)OC(C)C2 (stereo not drawn)	-1%	0%	-10%	16%	1%	6
COc1ccc(OC)c(CNC(=O)c2ccc3c(c2)c(C)c(C)n3Cc2ccc(Cl)cc2)c1	1%	x	x	x	5%	x
N#C/C(=C\C1=C(N2CCOCC2)C(=C\c2ccc(Cl)cc2)/CC1)C(=O)Nc1ccccc1F	50µM*[fluorescent]	-119%	5%	u	40µM*	u
CC1=C(C(=O)Nc2ccc(C)cc2Cl)C2(CCCCCC2)OC1=O	11%	x	x	x	9%	x
O=c1c(-c2cc(-c3ccccc3)nc3c2COc2ccc(Cl)cc2-3)coc2ccccc12	u	x	x	x	2%	x
CC(=O)/C(=N/Nc1ccccc1)Sc1nnc(CCc2ccccc2)n1-c1ccccc1	0.35µM*[quencher]	4%	27%	-10%	u	0
CC(C)Nc1nc(N)nc(Cl)n1	0%[201 µM]	x	x	x	-2%[201 µM]	x
Brc1ccc(C2Nc3cccc4cccc(c34)N2)o1	2.8µM*[quencher]	-27%	-9%	u	24%	u
Cc1ccccc1NC(=O)c1c(NC(=O)c2ccncc2)sc2c1CCC(C(C)(C)C)C2 (stereo not drawn)	0%	x	x	x	3%	x
Cc1ccc2cc(N)ccc2n1	-1%	19%	-9%	2%	-3%	-7
